In PubChem BioAssay AID1347076 (National Center for Advancing Translational Sciences (NCATS), 2019):
The campaign covered roughly 400,000 compounds. About 13,000 (3.2%) were called active. Another 18% or so got no clear call; they are omitted. The sample as a whole holds a higher share of actives than the screen did. Unmarked numbers belong to inactive results. Calls follow the shape of the dose curve; as a rule, active = well fitted cell-killing curve with a large enough effect; inconclusive = small, poorly fitted or top-dose-only effect, or effect the other way; inactive = flat fitted curve, though single readings scatter.

assay: qHTS assay for MDR1-selective chemotherapeutics: Primary screen using the drug-selected MDR subline cells KB-V1; conditions: KB-V1 MDR cells viability, CellTiter-Glo, 72 h; series mostly up to 46.1 µM; activity change, negative = cytotoxicity: at the top concentration; also: nearly all actives have a fitted effect of over 60% in size
How it was run: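 Cytotoxicity via CellTiter-Glo luminescence after 72 h compound exposure at 37 degrees C. Cells: drug-selected KB-V1 line, DMEM phenol-red free plus 10% FBS. Compounds tested at multiple concentrations; normalized data fitted to concentration-effect curves.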
% is scaled to controls: 0 for no effect and ±100 for the full control effect; potency is read from the fitted curve at half-maximal effect.

Row | Structure (SMILES) | activity change, negative = cytotoxicity [%] | Potency
1 | O=S1(=O)CC(N2CCN(CCO)CC2)CN1Cc1cn(Cc2ccc(Cl)cc2)nn1 (stereo not given) | -0.0484 | –
2 | COC(=O)CSc1nc2ccccc2c(=O)n1Cc1ccccc1 | 10.7 | –
3 | COc1cc([N+](=O)[O-])ccc1NC(=O)CN1CCCC1 | 1.92 | –
4 | O=C(NCc1ccccc1)C1c2ccccc2OCC(=O)N1CCCN1CCOCC1 (stereo not given) | 0 | –
5 | COc1ccc(CN2C(=O)C(CC(=O)NCCN3CCOCC3)CC(C(=O)N(C(C)C)C(C)C)=C2C)cc1 (stereo not given) | -19.7 | –
6 | CCOC(=O)c1ccc(NC(=O)C2CC(=O)N(c3ccc4c(c3)OCCO4)C2)cc1 (stereo not given) | 4.09 | –
7 | O=C(CSc1nc(C2CC2)nc2ccccc12)Nc1ccc2c(c1)OCCO2 | – | 14.6 µM (active)
8 | O=C(CCNC(=O)c1ccc(Br)cc1)NCC(c1ccco1)N1CCCCC1 (stereo not given) | 0.991 | –
9 | CN(CCC#N)c1ccc(C=O)cc1 | -7.28 | –
10 | COc1cc2ccccc2cc1C(=O)Nc1ccc(S(=O)(=O)Nc2cc(C)on2)cc1 | -2.9 | –
11 | O=C(c1cc(C2CCCCN2S(=O)(=O)c2ccccc2)on1)N1CCOCC1 (stereo not given) | 4.3 | –
12 | O=C(Nc1cccc2ccccc12)N1CCN(Cc2ccc3c(c2)OCO3)CC1 | – | 16.4 µM (active)
13 | COc1cc(CNc2ncnc3c2ncn3[C@H]2CN(Cc3cccs3)C[C@@H](CO)O2)cc(OC)c1OC | 4.08 | –
14 | Cc1nc2sc(C)c(C)n2c(=O)c1S(=O)(=O)NCCc1ccc(Cl)cc1 | 0 | –
15 | Cc1cccc(NC(=O)N(Cc2cc3cc(C)cc(C)c3[nH]c2=O)CC2COCCO2)c1 (stereo not given) | 6.39 | –
16 | CNc1cnc(-c2cc(OC)c(OC)c(OC)c2)cn1 | 6.28 | –
17 | C/C=C/C(=O)Nc1ccc(N2CCN(c3ccc(C(F)(F)F)cn3)CC2)nc1 | 4 | –
18 | CCCCc1c(-c2ccc(Cl)cc2)ncn1CCc1ccccc1OC | – | 13 µM (active)
19 | C[C@H]1CCC(=O)N([C@H](CSc2ccccc2)Cc2ccccc2)CC1 | -9.51 | –
20 | O=C(C1CC1)N1CCN=C1SCc1ccc(Cl)cc1 | 0 | –
21 | CCc1ccc2oc(-c3ccc(C)c(NC(=O)/C=C/c4ccco4)c3)nc2c1 | 22.1 | –
22 | COc1cc2nc(Cl)nc(NCCO)c2cc1OC | -1.83 | –
23 | COc1ccc(/C=C/C(=O)Nc2ccc3c(c2)OCCO3)cc1OC | – | 20.6 µM (active)
24 | CCCNC(=O)C1CC(=O)N(c2ccc(OCc3ccccc3)cc2)C1 (stereo not given) | -19.5 | –
25 | COc1ccccc1CNc1nc(Nc2ccccc2Cl)c2sccc2n1 | -8.34 | –

Row | Structure (SMILES) | activity change, negative = cytotoxicity [%] | Potency
26 | O=C(Nc1ccc(C(=O)O)cc1)/C(=C\c1ccccc1)NC(=O)c1ccc(Br)cc1 | 2.86 | –
27 | CCOc1ccccc1N1CCN(C(=O)c2ccc3[nH]c(C)c(C)c3c2)CC1 | – | 6.51 µM (active)
28 | O=C(NNC(=O)c1ccccc1O)c1ccccc1O | – | 0.517 µM (active)
29 | Cc1cccc(-c2cnc(C(O)c3cc(C)cc(C)c3)[nH]2)c1 (stereo not given) | -1.95 | –
30 | COc1cccc(NC(=O)C2(C)CCN2Cc2ccccc2Cl)c1 (stereo not given) | -11.7 | –
31 | COc1ccc(S(=O)(=O)N[C@@H]2C=C[C@@H](CC(=O)N3CCc4ccccc4C3)O[C@@H]2CO)cc1 | -1.54 | –
32 | O=C(OCc1cn([C@H]2C[C@H](c3ccccc3)N(C(=O)c3cccs3)C[C@@H]2O)nn1)c1ccccc1 | 13.1 | –
33 | COc1ccccc1/C=C/C(=O)NC1CC2CCC1C2 (stereo not given) | -12.1 | –
34 | CC(C)(C)OC(=O)N(Cc1ccco1)S(=O)(=O)c1ccccc1Br | -12.2 | –
35 | CCNC(=O)C1CCCN(C(=O)c2cc(F)ccc2C)CC1 (stereo not given) | -22.9 | –
36 | COc1cc2nc(C#Cc3nc4cc(OC)c(OC)cc4[nH]3)[nH]c2cc1OC | 4.7 | –
37 | CCOC(=O)C1(S(=O)(=O)c2ccc(Cl)cc2)CCN(Cc2ccccc2)CC1 | – | 20.6 µM (active)
38 | Cc1cc2c3ccccc3[nH]c(=O)n2n1 | 15.2 | –
39 | COc1cc(C(=O)Nc2ccc(OCc3cc(=O)n4cc(C)sc4n3)cc2)cc(OC)c1OC | 28 | –
40 | CCOc1ccc(NC(=O)c2cnn(-c3ccccc3)c2-n2cccc2)cc1 | -13.3 | –
41 | Cc1ccccc1CN1C(=O)CSCC1(C)C(=O)Nc1c(C)cccc1C (stereo not given) | -18 | –
42 | Cc1cccc(N2CCN(c3ccc(C(=O)O)cc3NC(=O)c3ccccc3F)CC2C)c1 (stereo not given) | 7.99 | –
43 | Cc1ccc(C)c(C(O)c2ncc(-c3cccc4ccccc34)[nH]2)c1 (stereo not given) | 3.86 | –
44 | COCC(C)n1c(SCc2ccc(C(=O)OC)o2)nc2ccccc2c1=O (stereo not given) | -7.31 | –
45 | Cc1cc(C(=O)NNC(=O)c2ccccc2O)c(C)o1 | -8.82 | –
46 | O=C(CCc1nc(CN2CCN(S(=O)(=O)c3ccc(F)cc3)CC2)no1)N1CCCCC1 | 3.75 | –
47 | Cn1c(CNC(=O)C(C)(C)C)nc2ccccc21 | -2.97 | –
48 | Cc1nn(Cc2ccc(Cl)cc2)c(Cl)c1/C=N/NC(=O)CNc1ccccc1F | – | 3.26 µM (active)
49 | Cc1cccc(C(=O)Nc2ccc(-c3nc4ccccc4s3)c(C)c2)c1 | 17.3 | –
50 | CN(N=O)c1ccc(C=C2c3ccccc3-c3ccccc32)cc1 | 3.84 | –

Row | Structure (SMILES) | activity change, negative = cytotoxicity [%] | Potency
51 | CSc1ccc(S(=O)(=O)NCc2ccc(Cl)cc2)cc1 | – | 23.1 µM (active)
52 | CCC(=O)Nc1ccc(C(=O)CSc2nnc(CNc3ccc(Cl)cc3)o2)cc1OC | – | 14.6 µM (active)
53 | CC(=O)c1ccccc1NC(=O)COC(=O)C1COc2ccccc2O1 (stereo not given) | 10.8 | –
54 | CCCn1nc(NC(=O)C(C)C)c2cc3cc(OC)ccc3nc21 | 2 | –
55 | Cc1ccc(NC(=O)c2ccco2)cc1 | -11.2 | –
56 | Cc1ccc(S(=O)(=O)c2nnn3c2nc(N2CCN(c4ccccc4F)CC2)c2cc(Cl)ccc23)cc1C | 0 | –
57 | C[C@H]1CN([C@@H](C)CO)C(=O)CCCn2cc(nn2)CO[C@@H]1CN(C)S(=O)(=O)c1cccc(C#N)c1 | -8.91 | –
58 | Cc1ccccc1Nc1nnc(SCC(=O)c2cc3ccccc3o2)s1 | 0 | –
59 | CC1(C(=O)Nc2cccc(Oc3ccccc3)c2)CCN1Cc1ccccc1Cl (stereo not given) | -7.82 | –
60 | Nc1nc2cc(Cl)ccc2n1N | 0.774 | –
61 | CC1=NN(C(=O)Cc2ccc(C)cc2)C(O)(c2cccnc2)C1 (stereo not given) | 0.391 | –
62 | CCc1ccccc1NC(=O)N1CCN(C(=O)c2nsc3ccccc23)CC1 | -9.18 | –
63 | Cc1cc2c(C)nc(N/N=C/c3ccccc3)nc2o1 | – | 23.1 µM (active)
64 | C=CCOC(=O)C1=C(C)NC(C)=C(C(=O)OCC=C)C1c1cccs1 | – | 16.4 µM (active)
65 | CN(c1ccccc1)S(=O)(=O)c1ccc(C(=O)N2CCN(c3ccccc3Cl)CC2)cc1 | -14.5 | –
66 | CN1OC[C@@H]2CN[C@H](c3ccc(-c4ccccc4)cc3)C[C@@H]21 | -3.02 | –
67 | CCCn1c(=N)n(CC(=O)c2ccc(Cl)c(Cl)c2)c2ccccc21 | 0.789 | –
68 | CC(OC(=O)c1cccnc1Cl)C(=O)NC1CCCCC1 (stereo not given) | 2.47 | –
69 | O=C(Nc1cccc(Cl)c1)c1cc([N+](=O)[O-])ccc1N1CCN(CCO)CC1 | -0.872 | –
70 | Cc1ccc(C)c(NC(=S)NNC(=S)Nc2ccc(C(C)C)cc2)c1 | -25.9 | –
71 | O=C(NCCCN1CCOCC1)c1cc2c(s1)CCC2 | 13.1 | –
72 | CC(=O)Nc1ccc(SCC(=O)Nc2ccccc2Oc2ccccc2)cc1 | – | 4.61 µM (active)
73 | O=C(NCc1ccc(F)cc1)c1ccc2nc(N3CCCCC3)sc2c1 | -6.93 | –
74 | CC1(C)OC(=O)C2=C(C[C@@H](C3CCCCC3)O[C@@H]2c2ccc(Cl)cc2)O1 | -23 | –
75 | Cn1c(NCc2cccnc2)nc2cc(-c3ccc(F)cc3)sc2c1=O | -1.46 | –

Row | Structure (SMILES) | activity change, negative = cytotoxicity [%] | Potency
76 | COc1ccc(C(=O)NC2CC2)cc1OC1CCN(C/C=C/c2ccccc2)CC1 | – | 16.4 µM (active)
77 | CCOC(=O)N1CCC(N(CCOC)C(=O)Nc2ccc(C)c(C)c2)CC1 | – | 4.11 µM (active)
78 | Cc1ccc2nc(NC(=O)C3CCN(S(=O)(=O)c4ccc5c(c4)oc(=O)n5C)CC3)sc2c1 | -18.1 | –
79 | O=C(Cn1c(=O)nc(-c2ccccc2)c2cc(Cl)ccc21)NCc1ccc(Cl)cc1 | 15.8 | –
80 | CN(C)C(CNC(=O)Cc1ccc([N+](=O)[O-])cc1)c1ccccc1 (stereo not given) | -10.5 | –
81 | Cc1ccc(C)c2[nH]c(=O)c(CCNC(=O)c3cccs3)cc12 | -0.813 | –
82 | COCCNc1nc(N)c([N+](=O)[O-])c(NCCO)n1 | 3.27 | –
83 | CC(=O)Nc1ccc(N2CCOCC2)c(C(=O)Nc2cccc(C)c2)c1 | -4.2 | –
84 | CC(=O)c1nn(-c2ccccc2)c(=Nc2ccccc2)cc1C | 0.939 | –
85 | Cc1ccc(NC(=O)CSc2cccc3cccnc23)c(C)c1 | -30.1 | –
86 | CCCCN1C[C@H](c2ccc(Br)cc2)[C@@H](CC(=O)Nc2ccc(Br)cc2)C1=O | -4.39 | –
87 | CC1Cc2[nH][nH]c(=O)c2C(C2CCCC2)O1 (stereo not given) | 24.7 | –
88 | COc1ccc(-n2nc3c(c2NC(=O)Cc2cccc(C)c2)CS(=O)C3)cc1 (stereo not given) | -2.57 | –
89 | COc1cccc(NC(=O)CN(C)C(=O)/C=C/c2cc(OC)ccc2OC)c1 | – | 10.3 µM (active)
90 | Cc1ccc(C)c(NC(=O)CSc2nc3c(oc4ccccc43)c(=O)n2-c2ccccc2)c1 | – | 7.31 µM (active)
91 | O=C(O)C1CCCN1c1nc(Cl)ccc1[N+](=O)[O-] (stereo not given) | 21.7 | –
92 | COc1cccc(OC)c1C(=O)N1CCN(Cc2ccccc2F)CC1 | 2.02 | –
93 | CCc1ccc(C2CC(=O)c3c([nH]c(C(=O)OCc4ccc(C)cc4)c3C)C2)cc1 (stereo not given) | -2.58 | –
94 | OC(c1ccc(F)cc1)c1ncc(-c2cccc(C(F)(F)F)c2)[nH]1 (stereo not given) | 6.78 | –
95 | CCOC(=O)C1CCCN(C(=O)c2cccc(S(=O)(=O)N3CCOCC3)c2)C1 (stereo not given) | -5.97 | –
96 | COc1ccc2c(c1)C(SCC(=O)NCc1ccccc1)CC(C)(C)O2 (stereo not given) | -13.6 | –
97 | Cc1ccc(S(=O)(=O)NCc2csc(C)n2)c(C)c1 | 10.2 | –
98 | Cc1ccc(NC(=O)CN(C)Cc2ccc(F)cc2)c([N+](=O)[O-])c1 | – | 9.2 µM (active)
99 | Cc1cc(C)c2cc(CN(Cc3cccs3)Cc3nnnn3CC3CCCO3)c(=O)[nH]c2c1 (stereo not given) | – | 16.4 µM (active)
100 | Cc1cccc(C(=O)N2CCc3cc(CNC(=O)Cc4ccc(F)cc4)ccc32)c1 | 3.15 | –
